# Source: PubChem BioAssay (EPA / NIEHS)
# Where “and” joins values, the source holds several entries; their conditions need not be identical. Identical values can stand only once. Calls of active or inactive are those of the source. How the source made its calls: active means hit-call score of the fitted dose curve at least 0.9, where 1 is the maximum; inactive means score below 0.9.
# Read-out: Secreted IgG (sIgG), gene 3500
# Experiment: BSK_BT_sIgG: BioMAP Diversity Plus: BT Assay for Secreted IgG (sIgG) Biomarker Activity (AID 2284226)
# Details: primary human B cells with PBMC
# Experimental: BSK_BT is a cell-based, multiplexed-readout assay that uses B cell and peripheral blood mononuclear cells, a human vascular primary cell co-culture, with measurements taken at 24 hours after chemical dosing in a microplate: 96-well plate.BSK_BT_sIgG is an assay component measured in the BSK_BT assay. It measures secreted IgG related to regulation of gene expression using ELISA technology.Data from the assay component BSK_BT_sIgG was analyzed at the endpoint, BSK_BT_sIgG, in the positive analysis fitting direction relative to DMSO as the negative control and baseline of activity. Using a type of cytokine quantitation reporter, gain or loss-of-signal activity can be used to understand protein changes. To generalize the intended target to other relatable targets, this assay endpoint is annotated to the 'immunoglobulin' intended target family, where the subfamily is 'IgG'.
# The levels of cell surface (or secreted, indicated by the prefix "s") biomarker endpoints were measured by ELISA. Overt cytotoxicity to cells in confluent adherent cultures (all systems other than the BT system) was assessed by measuring total protein levels using sulforhodamine B (SRB) staining in parallel cultures at the time of biomarker measurements, indicated as SRB endpoints. For proliferation assays for adherent cell types, individual cell types are cultured at sub-confluence and relative cell numbers quantified by SRB staining at time points optimized for each system (48 h: 3C and CASM3C systems; 72 h: BT and HDF3CGF systems; 96 h: SAg system). SRB was performed by staining cells with 0.1% SRB after fixation with 10% TCA and reading wells at 560 nm.Viability and proliferation of PBMC (T cells) was quantified by Alamar Blue reduction for the SAg and BT systems. For PBMC viability (referred to as PBMC Cytotoxicity within the assay endpoint names), cells were plated (75,000/well in a 96-well plate) and then chemical samples added for 1 h before addition of activators, SEB and TSST-1 (20 ng/mL final concentration each). Cells were incubated for 90 h. Then, Alamar Blue (20 uL/well) (Invitrogen, Cat DAL1100) was added for 6 h, and the plates were read with a fluorescence microplate reader at 546/580 nm (excitation/emission). For PBMC proliferation, cells were plated and activated as above but incubated for only 16 h prior to addition of Alamar Blue. Plates were read after 6 h.
SMILES,AC50,outcome
OC(O)(C(F)C(O)(O)C(F)(F)F)C(F)(F)F,32.6 µM (active) and 39.1 µM (active),
FC(F)(F)C(F)(F)C(F)(F)C(F)(F)C(F)(F)C(F)(F)I,,inactive
NCC(F)(F)C(F)(F)C(F)(F)C(F)(F)F,,inactive
O=C(Cl)C(F)(F)C(F)(F)C(F)(F)C(=O)Cl,,inactive
S=P(N1CC1)(N1CC1)N1CC1,2.71 µM (active),
OCc1c[nH]c2ccccc12,30.8 µM (active),
Cc1cccc(O)c1C,,inactive
FC(F)(F)COC(OCC(F)(F)F)OCC(F)(F)F,,inactive
OCCC(F)(F)C(F)(F)C(F)(F)C(F)(F)F,,inactive
FC(F)C(F)(F)COCC1CO1 (stereo not drawn),,inactive
C[Si](C)(C)C(F)(F)C(F)(F)C(F)(F)F,,inactive
O=S(=O)(O)CCC(F)(F)C(F)(F)C(F)(F)C(F)(F)C(F)(F)C(F)(F)F,,inactive
FC(F)=C(F)C(F)(F)C(F)(F)C(F)(F)C(F)(F)C(F)(F)C(F)(F)F,,inactive
